An excerpt weighted towards active compounds, which were near 12% of everything screened.
Sfp inh: blocks B. subtilis Sfp PPTase activity. Potency, µM, inactives show largest response in the series, negative = inhibition, hits mostly inhibitors. actives 3.5% (n = 310,000). Biochemical Sfp PPTase activity, qHTS. AID 1490. Q9F4F7;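 note: the enzyme is Sfp with the accession as filed and its product quenches rhodamine fluorescence; 0% = enzyme reaction without inhibitor and -100% = no enzyme wells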
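With Hepes-Na pH 7.6 buffer containing 10 mM MgCl2, Sfp (15 nM) modified BHQ-2-YbbR (12.5 uM) using rhodamine-CoA (5 uM). Two reads 30 minutes apart at 525/598 nm yielded each well's rate.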
BAZ2B inh: inhibitors of human BAZ2B bromodomain. Q9UIF8. AlphaScreen BAZ2B-H3K14Ac peptide displacement. Potency, µM (titrated, usually from 114 µM), without a hit: at the highest dose activity change, negative = inhibition, actives largely listed as inhibitors. actives 4.4% (n = 360,000); note: % is set by controls: 0 for no effect and ±100 for the full control effect; nearly all actives have a fitted effect of over 60% in size
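Protein-peptide AlphaScreen: BAZ2B 50 nM, b-H3K14Ac 50 nM, 1x PBS pH 7.4 + 0.01% Tween-20. Preincubation 30 min RT; cpd 30 min RT (top 110 uM); beads 20 min RT, light-protected.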
JMJD2A Tudor: inhibitors of human JMJD2A Tudor domain; actives 4.4% (n = 390,000); AlphaScreen JMJD2A-Tudor / H3K4me3 peptide binding; Potency, µM (highest dose often 114 µM), for inactives: top-dose activity change, negative = inhibition, usual class: inhibitors; AID 504339; O75164; note: % is set by controls: 0 for no effect and ±100 for the full control effect; nearly all actives have a fitted effect of over 50% in size
G9a inh: G9a (human) methyltransferase inhibition. Q96KQ7. G9a H3K9 monomethylation, AlphaScreen, 2 h. Potency, µM (titrated, usually from 102 µM), inactives show top-dose activity, negative = inhibition, usual class: inhibitors. actives 8.8% (n = 350,000). AID 504332; note: % is set by controls: 0 for no effect and ±100 for the full control effect; nearly all actives have a fitted effect of over 75% in size
Target sequence (Q96KQ7 913-1193 limits assumed): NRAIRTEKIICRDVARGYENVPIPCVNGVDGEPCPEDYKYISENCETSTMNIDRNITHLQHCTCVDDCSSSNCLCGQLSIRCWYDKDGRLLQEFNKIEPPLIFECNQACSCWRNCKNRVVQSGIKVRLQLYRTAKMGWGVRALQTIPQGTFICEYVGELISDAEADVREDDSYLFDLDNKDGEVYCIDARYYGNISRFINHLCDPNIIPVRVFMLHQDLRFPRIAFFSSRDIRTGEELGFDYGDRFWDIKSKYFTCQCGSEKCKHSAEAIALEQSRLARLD
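Chemiluminescent proximity detection of H3K9 monomethylation, read after 10 min bead incubation in the dark. Reaction: 20 nM G9a, 500 nM biotin-H3K9 peptide, 20 uM SAM cofactor, 2 h, room temperature, following 15 min enzyme-compound preincubation.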
HP1b binding inh: HP1-beta chromodomain-methylated histone interaction inhibition. P83916. AlphaScreen HP1-beta / biotin-H3K9me3 peptide binding. Potency, µM (series often up to 114 µM), for inactives: at the top dose activity change, negative = inhibition, usual class: inhibitors. actives 0.56% (n = 390,000); note: nearly all actives have a fitted effect of over 70% in size
Target sequence (P83916 whole entry, looked up): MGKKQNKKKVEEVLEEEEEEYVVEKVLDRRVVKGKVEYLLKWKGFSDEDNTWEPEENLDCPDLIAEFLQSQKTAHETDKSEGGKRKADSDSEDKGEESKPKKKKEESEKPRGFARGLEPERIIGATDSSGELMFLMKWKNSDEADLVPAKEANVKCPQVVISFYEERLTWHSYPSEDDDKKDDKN
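AlphaScreen: HP1-beta (50 nM) preformed 30 min with biotin-H3(1-18)K9me3 peptide (50 nM) in PBS pH 7.4, 0.01% Tween-20. Compound added for 30 min at RT, then streptavidin donor/nickel chelate acceptor beads (10 ug/mL) for 30 min.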
The depositor's hits bear a star; ? = inconclusive; . = not tested or not shown; ! = not active in a repeat; [ ] = remark or other dose. Calls come from the whole dose curve; as a rule, active = well fitted curve in the direction sought with a large enough effect; inconclusive = small, poorly fitted or top-dose-only effect, or another doubt; inactive = no such curve, though single readings can be large; an effect the other way counts as inactive or inconclusive. Potency is the fitted concentration of half-maximal effect.

SMILES	Sfp inh	BAZ2B inh	JMJD2A Tudor	G9a inh	HP1b binding inh
COc1cc2nc(N(C)CCCNC(=O)C3CCCO3)nc(N)c2cc1OC (stereo not drawn)	4%	-3%	.	11µM*!	.
CCCC(=O)NC(=S)Nc1ccccc1C(=O)OC	?	9%[57.1 µM]	-16%[11.4 µM]	40µM*	-8%
CN1CCN(C2CC(=O)N(c3ccc4c(c3)OCCO4)C2=O)CC1 (stereo not drawn)	-1%	?	?	45µM*	45%
O=C(COC(=O)CCc1nc2ccccc2c(=O)[nH]1)NC(c1ccccc1)c1ccccc1	4%	5%	-15%	-40%[59 µM]	16%
COc1ccccc1C/C(N)=N/OC(=O)COc1cccc(C)c1C	-7%	144%	183%	93%[59 µM]	216%
Cc1ccc(NS(=O)(=O)c2cc(C(=O)NCCCN(C)C)ccc2Cl)cc1Cl	.	6%	-7%	79µM*	34%
Cc1ccc(N2CCN(C(=S)c3ccc(N(C)C)cc3)CC2)cc1	20µM*	13µM*	32µM*	5µM*	?
CCn1nc(C)cc1-c1nnc(SCC(=O)Nc2ccccc2)n1CCCOC	-4%	1%	3%	.	23%
Cc1ccc(C)c(CN2CCSCC2)c1	-16%	?	7.1µM*	.	-5%
Cc1cc(NCCCn2ccnc2)n2nc(C)c(-c3ccccc3)c2n1	-5%	?	?	-41%[59 µM]	0%
COc1cccc(N(C(=O)CNC(=O)c2ccco2)C(C(=O)NC2CCCCC2)c2ccncc2)c1 (stereo not drawn)	7%	-3%	-9%	-46%	47%
CCOC(=O)c1c(C)n(C)c2ccc(O)c(CN3CCN(C)CC3)c12	13%	.	-21%	?	-4%
COc1cccc(NC(=O)CSc2ccc3nnc(-c4ccncc4)n3n2)c1	0%	-31%	-11%	50µM*	49%
COC(=O)Cc1ccc(N(Cc2ccccc2F)S(=O)(=O)c2ccc(Cl)cc2)cc1	1%	5%	38%	18%	71%
C=CCSC1=N/C(=C\c2sccc2C)C(=O)S1	-55%	-6%	-16%	.	6%
COc1ccc(Cc2nnc(N/N=C(\C)c3ccccc3)[nH]c2=O)cc1OC	-18%	35µM*	-35%	.	31%
Cc1cc(SCCC(=O)O)nc2c(C)cccc12	11%	-6%	-15%	79µM*	54%
CCn1c(=O)n(CC)c2cc(N3CCCC3)c(NC(=O)Nc3cc(C)cc(C)c3)cc21	.	-5%	-10%	3%[59 µM]	43%
O=C(/C(=C/O)N=Nc1ccccc1)c1cccs1	-7%	22µM*	-17%[11.4 µM]	35µM*	45µM*
CC(=O)O[C@](C)(CCC=C(C)C)C1CC=C(C)CC1 (stereo partly drawn)	8%	.	.	.	.
NC(=O)c1ccc[n+](CCC[n+]2cccc(C(N)=O)c2)c1	32%	-2%	-5%	?	22%
C/C(=N\OCC(=O)Nc1c(C)cc(C)cc1C)c1ccc2c(c1)OCCO2	-3%	7%	-20%	?	20%
COc1ccccc1CNC(=O)c1ccc2ccccc2n1	-2%	79µM*	-6%	10%	41%
S=C(N/N=C/c1ccc(Br)cc1)N1CCCCC1	12%	7.9µM*	?	24%	11%
CCn1c(/C=C\c2ccccc2C)nc2ccccc2c1=O	4%	10%	54%	112%	96%
SMILES	Sfp inh	BAZ2B inh	JMJD2A Tudor	G9a inh	HP1b binding inh
O=C(CSc1nnc(-c2ccncc2)o1)NCc1ccccc1	11%	6%	-11%	3%[59 µM]	29%[57 µM]
COc1ccc2c(c1)[nH]c1c(=O)n(/N=C/c3ccc(OC)c(COc4ccccn4)c3)cnc12	8%	4%	79µM*	9%	7%
CCOc1cc(/C=N/N=C(N)N)ccc1OCc1ccc(Cl)cc1	20µM*	?	?	?	-11%
CC1CN(S(=O)(=O)Cc2ccccc2)CC(C)O1 (stereo not drawn)	19%	-3%	-6%	22%	37%
O=[N+]([O-])c1cc([N+](=O)[O-])c(Oc2cccnc2Br)cc1NN1CCCCC1	2%	?	?	40µM*	?
Cc1nc2c(C)cccn2c1/C(O)=C1\C(=O)C(=O)N(CCN(C)C)C1c1cccs1 (stereo not drawn)	.	.	0%	.	14%
CCOc1ccc(CCNC(=O)c2oc3c(c2C)-c2[nH]ncc2CC3)cc1OCC	4%	-6%	-26%	45µM*	8%
CCOC(=O)c1cc(CC)sc1NC(=O)CN1CCN(C(=O)c2ccco2)CC1	40µM*	?	?	?	-15%
C=CCc1cccc(OC)c1OCCOCCNCCO	-14%	56µM*	5.6µM*	11µM*	-28%
Cc1ccc(S(=O)(=O)/N=S(/c2ccccc2)C(C)C)cc1 (stereo not drawn)	18µM*	-2%	-32%	4.5µM*	?
CN(C)c1ccc(NC(=O)CN2CCN(CC(=O)Nc3ccc(F)cc3)CC2)cc1	14%	?	-5%[57.1 µM]	25µM*	-13%
N#CCCn1cc(/C=N/O)c(-c2ccc(-c3ccccc3)cc2)n1	0%	-1%	-9%	-9%[59 µM]	13%
CC1CCC(C(=O)O)NC1c1ccc(-c2ccco2)cc1 (stereo not drawn)	10%	.	.	.	.
COc1cc(/C=N/N=C(N)N)ccc1OCc1ccc(Cl)cc1	16µM*	-28%	?	?	-6%
COc1ccc(C)cc1-n1nc2ccccc2n1	-6%	9%	-3%	32%	31%
N#CC1=C(N)Oc2cc(O)ccc2C1c1ccccc1 (stereo not drawn)	4%	-24%	-19%	0%[12.7 µM]	14%
CCOc1ccc(NC(=S)N(CCc2c(C)[nH]c3ccc(C)cc23)Cc2cccnc2)cc1	7%	?	?	?	-15%
Cc1ccc(-c2csc(Nc3ccc(C(=O)O)cc3)[n+]2Cc2ccccc2)cc1	13%	-38%	40µM*	15%	-26%
Cc1nc2ncnn2c(C)c1CCC(=O)NCc1ccccc1	28%	1%	16%	12%	44%
COc1ccccc1CNC(=O)c1ccccc1SCC(=O)NCc1ccco1	.	8%	-34%	3.2µM*	0%
CN(Cc1nc2ccccc2n1C)S(=O)(=O)c1ccc(F)cc1	4%	-3%	-12%	11%[59 µM]	48%
CC(NC(=O)C12CC3CC(C1)CC(n1cncn1)(C3)C2)C12CC3CC(CC(C3)C1)C2 (stereo not drawn)	1%	-5%	-8%	14%	24%
Cc1[nH][nH]c(=O)c1C(c1ccccc1[N+](=O)[O-])C(C#N)C#N (stereo not drawn)	-66%	-17%	-18%	40µM*	16%
CCN(C(=O)CSc1nc(C)nc2sc(C)c(C)c12)c1ccc(F)cc1	.	0%	-7%	-7%[12.7 µM]	34%
